In the library only some 7.8% were active in any assay of this set; here they are far more common.
HEK293 cAMP cs – qHTS Assay for Agonists of the Thyroid Stimulating Hormone Receptor: Activators of Intracellular cAMP Concentrations in Parental HEK 293 | parental HEK293 CNG cAMP sensor, membrane potential fluorescence | Potency, µM (top dose mostly 57.1 µM), for the others: at the top dose activation, actives largely listed as activators | 2.5% of 73,000 active | AID 938, 2007; also: % of control where 0% means no effect; nearly all actives have a fitted effect of over 55% in size
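Parental HEK 293 cells stably expressing a modified CNG channel (no TSHR) report cAMP rise as membrane depolarization. Membrane potential dye with 100 uM RO 20-1724 was loaded for 60 min at room temperature, then compound added for 30 min; fluorescence read at 590 nm.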
PK Bst – Pyruvate Kinase. 1.2% of 51,000 active. Potency, µM. purified pyruvate kinase, luminescence ATP production; ribose 5-phosphate activator present at AC10. AID 361, 2006; in the data active = potency below about 11 µM; inconclusive = mostly about 12 µM to 25 µM;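 the screen sought inhibitors and activators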;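 also: scaled between full activation by ribose 5 phosphate and full inhibition by luteolin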
TSHR agonist – qHTS Assay for Agonists of the Thyroid Stimulating Hormone Receptor | Thyrotropin receptor (Homo sapiens), P16473 | HEK293-CNG-TSHR cells (CNG channel as cAMP sensor), membrane potential dye, cAMP | Potency, µM (doses to about 57.1 µM), for inactives: at the top dose activation, usual class: activators | 0.48% of 73,000 active | AID 926, 2007; active = well fitted activation curve with a large enough effect in the main read-out, with a control signal flat, not every such curve was filed as active; inconclusive = small, poorly fitted or top-dose-only effect, or a change in a side signal; inactive = no such curve, though single readings can be large or run the other way; % of control where 0% means no effect;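 also: the control signal comes from parental cells without the receptor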
Target sequence (P16473 whole entry, looked up): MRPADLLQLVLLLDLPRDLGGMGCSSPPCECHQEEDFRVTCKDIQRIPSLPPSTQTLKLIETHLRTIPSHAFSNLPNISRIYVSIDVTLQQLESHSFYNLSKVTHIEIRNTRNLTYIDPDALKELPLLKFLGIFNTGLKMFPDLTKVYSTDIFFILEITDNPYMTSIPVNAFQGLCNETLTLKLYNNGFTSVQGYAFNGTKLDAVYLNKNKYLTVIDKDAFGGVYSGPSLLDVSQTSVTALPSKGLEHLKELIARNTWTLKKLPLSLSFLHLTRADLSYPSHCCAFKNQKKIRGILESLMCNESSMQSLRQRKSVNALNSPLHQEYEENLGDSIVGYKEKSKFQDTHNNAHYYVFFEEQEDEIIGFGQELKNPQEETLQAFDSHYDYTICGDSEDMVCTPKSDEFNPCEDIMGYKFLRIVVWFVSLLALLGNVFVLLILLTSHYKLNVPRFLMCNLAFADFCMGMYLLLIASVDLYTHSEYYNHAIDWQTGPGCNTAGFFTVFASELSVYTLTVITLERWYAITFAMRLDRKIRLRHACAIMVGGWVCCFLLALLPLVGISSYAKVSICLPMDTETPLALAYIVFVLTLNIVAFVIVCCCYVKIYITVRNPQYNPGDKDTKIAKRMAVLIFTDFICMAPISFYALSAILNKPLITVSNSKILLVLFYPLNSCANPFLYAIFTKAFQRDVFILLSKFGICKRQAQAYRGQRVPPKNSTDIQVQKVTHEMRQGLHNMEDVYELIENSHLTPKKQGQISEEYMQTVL
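cAMP rise detected as CNG-channel membrane depolarization by fluorescent dye (emission 590 nm), 30 min after compound, following 60 min dye loading containing 100 uM RO 20-1724 at room temperature. Cells: TSHR/CNG HEK 293, with parental CNG HEK 293 as control.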
ALOX15 inhib – qHTS Assay for Inhibitors of 15-hLO (15-human lipoxygenase) | Polyunsaturated fatty acid lipoxygenase ALOX15 (Homo sapiens), P16050 | purified 15hLO-1, xylenol orange hydroperoxide absorbance | Potency, µM (top dose mostly 57.1 µM), for the others: at the highest dose activity change, negative = inhibition, usual class: inhibitors | 1.4% of 74,000 active | AID 887, 2007; also: % is scaled to controls: 0 for no effect and ±100 for the full control effect; nearly all actives have a fitted effect of over 55% in size
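Readout: Fe(III)-xylenol orange absorbance, 573-to-405 nm ratio as reaction progress. Enzyme 40 nM purified human 15hLO-1, substrate 50 uM arachidonic acid, 6 min RT after 15 min compound preincubation; Hepes pH 7.5 buffer with Triton X-100.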
Tau filament bind – qHTS Assay for Tau Filament Binding; recombinant tau filaments, thioflavin S fluorescence, 15 h; filaments grown with octadecylsulfate alongside compound; Microtubule-associated protein tau (Homo sapiens), P10636; 2% of 71,000 active; Potency, µM (series often up to 57.1 µM), without a hit: at the top dose activity change, negative = inhibition; AID 596, 2007;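 also: % is scaled to controls: 0 for no effect and ±100 for the full control effect; actives lower thioflavin S fluorescence by blocking filaments or displacing dye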
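Read-out: ThS fluorescence, 450 nm excitation/510 nm emission; lower signal marks blocked filament formation or displaced dye. Tau at 1 uM with 30 uM ODS, 10 uM ThS, 5 mM DTT, 100 mM NaCl, 10 mM HEPES pH 7.4; 15 h, 37 C.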
Luciferase inh – qHTS Assay for Inhibitors of Firefly Luciferase; 2.2% of 72,000 active; Luciferin 4-monooxygenase (Photinus pyralis), P08659; AID 411, 2009; purified firefly luciferase, luminescence, 8 min; Potency, µM (titrated, usually from 57.1 µM), without a hit: top-dose activity change, negative = inhibition, most hits filed as inhibitors; also: % is scaled to controls: 0 for no effect and ±100 for the full control effect; nearly all actives have a fitted effect of over 40% in size
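Titration-based qHTS; buffer 50 mM imidazole pH 7.2, 50 mM KCl, 7 mM MgCl2, 10 uM ATP, 0.01% Tween 20, 0.05% BSA; luciferase/luciferin detector mix added after compound; 8 min, ambient; luminescence.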
Numbers without * were called inactive; i = inactive; ? = inconclusive; . = no result shown; [ ] = remark or other dose. Unless noted, calls follow the shape of the dose curve; as a rule, active = well fitted curve in the direction sought with a large enough effect; inconclusive = small, poorly fitted or top-dose-only effect, or another doubt; inactive = no such curve, though single readings can be large; an effect the other way counts as inactive or inconclusive. Potency is read from the fitted curve at half-maximal effect.

SMILES	HEK293 cAMP cs	PK Bst	TSHR agonist	ALOX15 inhib	Tau filament bind	Luciferase inh
O=C(NCC1COc2ccccc2O1)C1CCN(S(=O)(=O)c2cccc3nsnc23)CC1 (stereo not drawn)	6%	>57	5%	-4%	-58%	-1%
CC(=O)OC[C@@H]1O[C@@H](O/N=C2/C[C@@H](O)[C@@H](O)[C@@H]3[C@@H]4C(=O)N(Cc5ccccc5)C(=O)[C@H]4CC[C@H]23)[C@H](OC(C)=O)[C@H](OC(C)=O)[C@@H]1OC(C)=O	-3%[11.4 µM]	.	-3%[11.4 µM]	4%[11.4 µM]	.	-1%[11.4 µM]
COC(=O)c1ccc(CSc2nnc(-c3ccncc3)n2Cc2ccccc2)o1	14%	>57	17%	7%	4%	0%
CCn1c(C(=O)N2CCC(C(=O)NCCCSC3CCCCC3)CC2)cc2sccc21	16µM*	.	?	?	106%	-3%
COc1cc(C2c3c(oc4ccc(Cl)cc4c3=O)C(=O)N2Cc2ccco2)cc(OC)c1OC (stereo not drawn)	-6%	>57	1%	10%	-8%	4%
COc1cccc(Cn2c(=O)c(-c3ccc(Cl)cc3)nc3cnc(N4CCNCC4)nc32)c1	-15%	.	-10%	4%	4µM*	-1%[11.4 µM]
COC(=O)CS	-21%	.	?	-5%	6%	.
CO[C@@H]1COC(=O)CC=C[C@@H](C)[C@@H]2C=C[C@@H](O)[C@@H](COC(=O)C/C=C\[C@H]1C)O2	6%[11.4 µM]	.	-7%[11.4 µM]	11%[11.4 µM]	.	0%[11.4 µM]
Fc1ccc(C(c2ccc(F)cc2)N2CCN(C/C=C\c3ccccc3)CC2)cc1	-9%	.	-17%	3%[25.6 µM]	89%	0%
O=C1Nc2cccnc2Sc2ccccc21	-1%	>57	-5%[11.4 µM]	16µM*	-4%	-1%
COc1ccccc1CNc1cc(-c2ccccc2OC)ncn1	16µM*	.	?	-18%	420%	1%[2.29 µM]
CC1=c2c(oc3cc(O)c(Nc4c(C)cc(O)cc4O)c(C)c23)=CC(=O)C1=Nc1c(C)cc(O)cc1O	-8%[11.4 µM]	.	-15%[11.4 µM]	?	1.6µM*	-28%[11.4 µM]
CCOC(=O)c1cc2c(=O)n3cccc(C)c3nc2n(CCc2ccccc2)c1=N	.	>26	.	.	.	1%[25.5 µM]
Cc1cc(C)n2c(SC/C(O)=C(\C#N)c3nc4ccccc4[nH]3)nnc2n1	-2%	>57	3%	-29%	10µM*	-2%
CCOC(=O)c1oc2ccc(S(=O)(=O)N3CCOCC3)cc2c1C	3%	>57	11%	0%	7%	1%
C=CCNc1nc2c(c(=O)n(C)c(=O)n2C)n1Cc1ccc(F)cc1	25µM*	.	?	-3%	-2%	4%
Cc1ccc(-c2nnc3n2N=C(c2ccccc2)CS3)cc1	-4%	.	8%	3%	31%	-1%
N=C(N)CCNC(=O)[C@@H]1CCC(N)=N1	6%[11.4 µM]	.	1%[11.4 µM]	4%[11.4 µM]	-6%[11.4 µM]	2%[11.4 µM]
O=C(CSc1nnc2ccccn12)c1ccc2c(c1)OCCO2	9%	.	2%[11.4 µM]	3%	1%	16µM*
CN1CCN(c2ccccc2NC(=O)c2ccc(-c3ccccc3)cc2)CC1	-25%	.	-20%	-7%	140%	0%
CN(C)c1ccc(-c2ccc3ncnc(N(C)Cc4ccco4)c3c2)cc1	?	.	?	-19%	20µM*	0%[2.29 µM]
N=C(N)c1ccc(N)cc1	11%	.	6%	8%	-4%	0%
Cc1ccc(NC(=O)c2ccccc2)s1	-6%	8.3*	4%	-17%	-13%	7.9µM*
CCCCOc1ccccc1Cn1c(=O)oc2ccc(C)cc21	16µM*	>57	?	-6%	-11%	1%
Cc1ccccc1OCC(=O)Nc1ccccc1N1CCOCC1	25µM*	.	?	-2%	-4%	-1%
SMILES	HEK293 cAMP cs	PK Bst	TSHR agonist	ALOX15 inhib	Tau filament bind	Luciferase inh
CCOC(=O)N1CCN(S(=O)(=O)c2ccc(C)cc2)C1c1ccccc1 (stereo not drawn)	13µM*	.	?	-3%	3%	0%
Cc1ccc(C)c(C(=O)c2c(C)nc3sccn23)c1	22%	>57	30%	16µM*	-8%	5%
CCCCn1c(NC(=O)c2ccccc2)nc2ccccc21	32µM*	.	?	12%	14%	-13%
CC(C)n1cnc2cc(NCc3nc4ccccc4n3C)ccc21	-15%	.	-10%	19%	15%	13µM*
O=S(=O)(/C=C/c1ccccc1)Nc1ccc(N2CCOCC2)cc1	16%	.	.	?	25µM*	-1%
CCOC(=O)c1cc2occc2n1CCCN1C(=O)c2ccccc2C1=O	10%	>57	.	-19%	16µM*	0%
COc1ccc(OC)c(NC(=O)C2CCCN(S(=O)(=O)c3c(C)noc3C)C2)c1 (stereo not drawn)	-1%	>57	-5%	-5%	25µM*	1%
Cc1ccc(N=Nc2ccc(N)cc2C)c(S(N)(=O)=O)c1	-3%[11.4 µM]	.	2%[11.4 µM]	3%[11.4 µM]	4µM*	-8%[11.4 µM]
O=S(=O)(O)c1ccc(N=Nc2ccc3c(S(=O)(=O)O)cccc3c2O)c2ccccc12	4%[11.4 µM]	.	7%[11.4 µM]	-12%[11.4 µM]	-8%[11.4 µM]	-16%[11.4 µM]
c1ccc(-c2nnc3sc(-c4csc5c4CCCC5)nn23)cc1	25µM*	i	?	16µM*	217%	-6%
CS(=O)(=O)NCCC1=CCCCC1	0%	>57	-12%	20µM*	-12%	-1%
CCOc1ccc(NC(=O)c2cccc3c2C(=O)N(Cc2cccnc2)C3)cc1	-13%	4.2*	7%	-11%	5%	4µM*
CC(=O)c1cc(-c2ccccc2)n(CC(=O)NCc2cccs2)c1C	16µM*	>57	?	1%	105%	1%
COC(=O)C/C=C\[C@@H](C)[C@@H](/C=N\OC[C@@H](C)[C@H](OCc1ccccc1)C(C)C)OC	21%[11.4 µM]	.	4%[11.4 µM]	5%[11.4 µM]	.	1%[11.4 µM]
COc1cccc(Cn2c(Oc3ccccc3)nc3c2c(=O)n(C)c(=O)n3C)c1	.	>26	.	.	.	-1%[25.5 µM]
O=C(CCN1C(=O)COc2ccccc21)NCc1ccco1	4%	>57	.	0%	6%	2%
CN1CCN(C2=C(Cl)C(=O)N(C3CCCCC3)C2=O)CC1	2%	>57	-1%	-14%	16µM*	1%
O=C(O)C1CCCN1S(=O)(=O)c1cccc2cccnc12 (stereo not drawn)	3%	.	1%	10%	-3%	3%
Cc1sc(NC(=O)c2ccc(Cl)s2)c(C(N)=O)c1C	-20%	.	-15%	-9%	85%	10µM*
CCOC(=O)c1c(-c2ccc(C)o2)csc1N	6%[11.4 µM]	.	-2%[11.4 µM]	1.6µM*	-3%[11.4 µM]	-2%
COc1cc(OC)c2cc(-c3ccncc3)cnc2c1	-5%	.	15%	?	47%	4%
